Compound activity (PubChem BioAssay)
12-LOX inh: Primary qHTS assay for inhibitors of human arachidonate 12S-lipoxygenase (ALOX12): Round 2 | Polyunsaturated fatty acid lipoxygenase ALOX12 (Homo sapiens), P18054 | purified 12hLO, xylenol orange hydroperoxide absorbance | Potency, µM (top dose mostly 108 µM), for the others: top-dose activity change, negative = inhibition, most hits filed as inhibitors | 1.1% of 580,000 active; also: potency is read from the fitted curve at half-maximal effect
Target sequence (P18054 whole entry, looked up): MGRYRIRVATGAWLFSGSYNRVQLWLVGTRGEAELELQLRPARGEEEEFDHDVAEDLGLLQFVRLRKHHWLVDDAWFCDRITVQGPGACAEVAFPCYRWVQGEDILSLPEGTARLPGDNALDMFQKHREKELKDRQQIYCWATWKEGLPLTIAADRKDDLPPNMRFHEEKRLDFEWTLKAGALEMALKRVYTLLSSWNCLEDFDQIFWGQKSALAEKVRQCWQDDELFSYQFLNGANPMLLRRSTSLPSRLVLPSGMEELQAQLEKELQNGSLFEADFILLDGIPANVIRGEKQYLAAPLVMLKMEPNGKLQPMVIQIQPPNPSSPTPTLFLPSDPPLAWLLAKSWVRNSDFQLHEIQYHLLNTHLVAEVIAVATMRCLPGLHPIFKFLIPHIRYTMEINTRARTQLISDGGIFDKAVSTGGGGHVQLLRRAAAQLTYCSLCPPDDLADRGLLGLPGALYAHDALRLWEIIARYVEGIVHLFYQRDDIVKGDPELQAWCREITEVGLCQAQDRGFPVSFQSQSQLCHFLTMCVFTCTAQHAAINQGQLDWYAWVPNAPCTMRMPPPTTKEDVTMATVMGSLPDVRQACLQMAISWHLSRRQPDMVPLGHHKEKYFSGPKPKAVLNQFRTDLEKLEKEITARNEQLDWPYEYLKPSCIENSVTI
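Purified human 12hLO at 150 nM in 25 mM Hepes, 0.01% Triton X-100, pH 7.0, preincubated 15 min at room temperature with compound. Reaction started with 40 uM arachidonic acid, 30 min at room temperature. Hydroperoxide measured by Fe-xylenol orange, 573/405 nm absorbance ratio.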
TDP1 cell noCPT: qHTS for Inhibitors of human tyrosyl-DNA phosphodiesterase 1 (TDP1): qHTS in cells in absence of CPT | DT40 Tdp1-/- hTDP1 cells, no CPT, ATP luminescence, 48 h | Potency, µM (series often up to 46.2 µM), for the others: top-dose activity change, negative = growth inhibition, usual class: inhibitors | 15% of 420,000 active | AID 686978, 2013; also: potency is read from the fitted curve at half-maximal effect; nearly all actives have a fitted effect of over 55% in size
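A cellular qHTS used chicken DT40 cells lacking endogenous Tdp1 but carrying stably transfected human TDP1. Compounds were applied without camptothecin, and cell growth kinetics were judged by ATP-dependent luminescence after ≥48 hr.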
IL1B secr inh: qHTS for Inhibitors of Inflammasome Signaling: IL-1-beta AlphaLISA Primary Screen; THP-1 LPS/ATP IL-1B secretion, AlphaLISA, 16 h; active compounds read low; activity change, % at 57.5 µM; 4.7% of 360,000 active; in the data active = activity change below about -50%; inconclusive = mostly about -30% to -49%
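THP-1 cells pretreated 1 hr with compounds (up to 57.5 uM final), then stimulated with LPS (250 ng/mL final) plus ATP (1.25 mM final); secreted IL-1B measured by AlphaLISA after 16 hr, decreased signal indicating inhibition.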
TDP1 cell CPT: qHTS for Inhibitors of human tyrosyl-DNA phosphodiesterase 1 (TDP1): qHTS in cells in presence of CPT; chicken DT40 Tdp1-/-;hTDP1 cells + 20 nM CPT, ATP luminescence, 48 h; Potency, µM (titrated, usually from 46.2 µM), for inactives: top-dose activity change, negative = growth inhibition, hits mostly inhibitors; 12% of 420,000 active; AID 686979, 2013; also: potency is read from the fitted curve at half-maximal effect; nearly all actives have a fitted effect of over 55% in size
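Chicken DT40 Tdp1-/- cells complemented with human TDP1, 400 cells/well, exposed to compounds plus 20 nM camptothecin for at least 48 h at 37 C; viability read as ATP content by CellTiter-Glo luminescence.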
HT1080 IDH1KD tx: qHTS for induction of synthetic lethality in tumor cells producing 2HG: qHTS for the HT-1080-IDH1KD cell line; Potency, µM (doses to about 46.1 µM), for inactives: at the top dose activity, negative = toxicity, hits mostly cytotoxic; 2% of 360,000 active; HT-1080 IDH1 knockdown viability, ATP luminescence, 48 h;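 also: potency is read from the fitted curve at half-maximal effect; 0% = DMSO wells and -100% = cell-free medium wells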
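After a 2 h attachment period, IDH1KD HT-1080 cells took pin-transferred compound for 48 h at 37 °C; ATP-based luminescence after 10 min room-temperature reagent incubation reported viability.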
HT1080-NT tox: qHTS for induction of synthetic lethality in tumor cells producing 2HG: qHTS for the HT-1080-NT fibrosarcoma cell line. HT-1080-NT fibrosarcoma viability, CellTiter-Glo ATP luminescence, 48 h. Potency, µM (doses to about 46.1 µM), for the others: at the top dose activity, negative = less viability, usual class: cytotoxic. 1.6% of 360,000 active;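 also: NT is the 2HG producing partner of a matched IDH1 knockdown line; potency is read from the fitted curve at half-maximal effect; 0% = DMSO-treated cells and -100% = media-only wells without cells; nearly all actives have a fitted effect of over 55% in size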
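A 48-hour cytotoxicity screen used HT-1080-NT cells plated 2 hours before compound delivery. ATP-based CellTiter-Glo luminescence measured viability, normalized to DMSO and no-cell controls.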
An asterisk follows results filed as active; i = inactive; ? = inconclusive; . = not tested or not shown; [ ] = dose if it differs, or a comment. Only a selection was taken, and hits are over-represented in it overall. Unless noted, calls follow the shape of the dose curve; as a rule, active = well fitted curve in the direction sought with a large enough effect; inconclusive = small, poorly fitted or top-dose-only effect, or another doubt; inactive = no such curve, though single readings can be large; an effect the other way counts as inactive or inconclusive. Unless noted, % is scaled to controls: 0 for no effect and ±100 for the full control effect.

SMILES | 12-LOX inh | TDP1 cell noCPT | IL1B secr inh | TDP1 cell CPT | HT1080 IDH1KD tx | HT1080-NT tox
CCC(=O)N1CCC1(C)C(=O)Nc1cccc(Oc2ccccc2)c1 (stereo not given) | -5.2% | -20.5% | -1.8 | ? | -3.5% | -2.9%
COc1ccccc1N(CC(=O)NCCSCc1ccccc1)S(=O)(=O)c1ccccc1 | -3.8% | 23.1µM* | -20.5 | ? | -11.5% | -1.5%
Oc1ccccc1C=Nc1cccc2ccccc12 | 140.1% | -1.7% | 13.9 | -2.5% | -11.6% | -3.1%
CCCCNC(=O)c1nc(-c2cc3ccccc3[nH]2)oc1-c1cccc(C(F)(F)F)c1 | -1.4% | ? | -3.4 | 14.6µM* | 0.7% | -0.6%
COc1ccc(OC)c(NC(=O)c2cc(-c3cc(Cl)ccc3O)n[nH]2)c1 | 18.9% | 11.6µM* | ? | 18.4µM* | ? | -27.1%
CCCN1C(=O)SC(CC(=O)Nc2ccc(C)cc2)C1=O (stereo not given) | 0.0% | ? | -1.1 | 18.4µM* | 16.6% | 12.4%
Nc1ncnc(Sc2ccccc2)c1[N+](=O)[O-] | -4.9% | -19.2% | -102.7* | -2.7% | -2.2% | -3.3%
COc1cccc(/C=C/c2nc(C#N)c(NC3CCCCC3)o2)c1 | 8.1% | 4.11µM* | . | ? | . | .
CC1CCCC(C)N1CC(O)COC1CCC(C(C)(C)C)CC1 (stereo not given) | 8.2% | 20.6µM* | 0.0 | 23.1µM* | -27.6% | -16.9%
CC[C@@H]1C(c2ccc(F)cc2)=NN(c2ccc(Br)cc2)[C@H]1C(=O)N1CCOC1=O | -4.4% | ? | -73.6* | ? | -22.5% | -16.0%
O=C1[C@H]2CN(Cc3cc(Br)ccc3F)C[C@H]2C(=O)N1CCc1ccccc1 | 1.1% | . | . | . | . | .
C=CCNC(=O)O[C@@H]1CC[C@]2(C)C(CC[C@@H](O)[C@H]2CC(=O)NCc2ccc3c(c2)OCO3)[C@]1(C)CO (stereo not given in full) | 8.2% | . | . | . | . | .
Nc1ccc(-n2nnnc2CN2CCOCC2)cc1 | 0.5% | -1.7% | -13.6 | 10.5% | ? | 13.9%
Cc1cc(Br)ccc1NC(=O)CCSc1ccccc1 | -11.7% | -11.6% | -3.9 | -8.6% | -3.8% | -20.2%
CC(C(N)=O)N(C)Cc1ccc(C(=O)NCC(F)(F)F)cc1 (stereo not given) | 84.8% | . | . | . | . | .
CC(C)(C)N(NC(=O)Nc1ccc(Cl)c(Cl)c1)C(=O)c1ccccc1 | -34.5% | 18.4µM* | -50.9* | 18.4µM* | 18.4µM* | 20.6µM*
CC(=O)c1ccc(N2CCN(C(=S)Nc3ccccc3F)CC2)cc1 | -9.2% | 7.31µM* | 23.3 | ? | 8.2% | 12.0%
O=C(COc1cccc(NC(=O)c2cccc([N+](=O)[O-])c2)c1)c1ccc(Br)cc1 | 0.0% | ? | -71.7* | ? | ? | -15.7%
Cc1c(Cl)cccc1-n1ncc(C(=O)NCCN2CCN(C)CC2)c1C1CCN(C(=O)OC(C)(C)C)CC1 | -18.0% | 25.9µM* | . | ? | . | .
COCCCNC(=O)C(=O)NN | 17.4% | . | . | . | . | .
CN(C)CCNc1nc2c(c(=O)n(C)c(=O)n2C)n1Cc1ccc(Cl)cc1 | 5.6% | . | . | . | . | .
COc1ccc(C(=O)N2[C@@H](C(C)C)COc3cc(Br)ccc3S2(=O)=O)cc1 | 0.9% | ? | 6.1 | 18.4µM* | ? | -21.6%
COCCCNc1oc(-c2cccc3ccccc23)nc1C#N | -25.2% | . | . | . | . | .
Cc1cc(C)n(CCC(=O)N2C[C@@H](CO)[C@H](c3nc(C)no3)C2)n1 | 40.6% | . | . | . | . | .
Oc1ccc(O)c(Cc2nc3ccccc3[nH]2)c1 | ? | 8.2µM* | -22.2 | ? | -6.1% | -17.7%
SMILES | 12-LOX inh | TDP1 cell noCPT | IL1B secr inh | TDP1 cell CPT | HT1080 IDH1KD tx | HT1080-NT tox
COc1ccc(NC(=O)c2cccc(F)c2)cc1Cl | 14.6% | -10.4% | -22.9 | -5.4% | 1.2% | 0.8%
O=c1oc2c3c4c(cc2c(C(F)(F)F)c1CCN1CCOCC1)CCCN4CCC3 | 5.6% | 16.4µM* | 78.1 | 16.4µM* | -0.3% | -8.4%
O=C(c1cccs1)N1CCC(N2C(=O)C(O)C23CCCCC3)CC1 (stereo not given) | 51.1% | . | . | . | . | .
O=C(NNC(=O)c1ccccc1-n1cccc1)c1ccc(Cl)cc1 | 0.0% | -11.3% | 10.4 | 5.2% | 8.3% | 11.6%
CCn1ncc(CN2CCCC(C(=O)N3CCN(c4ccccn4)CC3)CCNC(=O)CC2)c1C (stereo not given) | 29.2% | . | . | . | . | .
C=CCSC1=N/C(=C\c2cc(OCC)c(OC(C)=O)c([N+](=O)[O-])c2)C(=O)S1 | ? | ? | 18.8 | 16.4µM* | 5.8% | -3.4%
Cc1nc2ccn(Cc3ccco3)c(=O)c2cc1C(=O)N1CCN(c2ccccc2F)CC1 | -21.1% | ? | . | ? | . | .
COc1ccccc1N1CCN(CC(O)COc2ccc(C)cc2C(C)(C)C)CC1 (stereo not given) | ? | 18.4µM* | . | ? | . | .
COCCCNC(=O)c1ccc(-n2c(-c3ccccc3)cc3c2CCCCC3)cc1 | -12.3% | ? | . | ? | . | .
CCOC(=O)C1=C(CN2CCN(c3ccc(OC)cc3)CC2)NC(=O)NC1c1ccc(Cl)cc1 (stereo not given) | ? | 14.6µM* | . | 20.6µM* | . | .
CC1(C)NC(=O)N(Cc2coc(-c3ccc(Cl)cc3)n2)C1=O | -0.9% | . | . | . | . | .
N#CCCN(CCC#N)C(=O)Cc1coc(-c2ccccc2)n1 | 6.9% | . | . | . | . | .
